Records with an inconclusive call do not appear. The source made the active and inactive calls. How the source made its calls, unless noted: active means hit-call score of the fitted dose curve at least 0.9, where 1 is the maximum; inconclusive means response in the unintended direction; inactive means score below 0.9.

In assay [1] the target is human Peroxisome Proliferator-activated Receptor alpha (PPARa), PPARA (gene 5465) (UniProt Q07869). Kind of assay: ATG_PPARa_TRANS: Attagene TRANS-FACTORIAL HepG2 Assay for human Peroxisome Proliferator-activated Receptor alpha (PPARa) (AID 2283001). The method, boiled down:
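HepG2 cells transiently transfected with multiplexed GAL4-UAS reporters driven by exogenous chimeric NR-Gal4 proteins; reporter mRNA measured after 24 h dosing. Read-out by RT-PCR, 6-FAM labelling, HpaI digestion and capillary electrophoresis; gain of signal versus DMSO.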

The target of assay [2] is human Peroxisome Proliferator-activated Receptor delta (PPARd), PPARD (gene 5467) (UniProt Q03181). Kind of assay: ATG_PPARd_TRANS: Attagene TRANS-FACTORIAL HepG2 Assay for human Peroxisome Proliferator-activated Receptor delta (PPARd) (AID 2283002). The method, boiled down:
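Read-out: reporter mRNA induction, quantified by fluorescent RT-PCR products resolved by capillary electrophoresis. Human HepG2 liver cells carried transiently transfected Gal4-UAS reporter constructs with chimeric NR-Gal4 fusions. Cells were dosed for 24 h; DMSO served as baseline.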

In assay [3] the target is human Retinoic Acid Receptor beta (RARb), RARB (gene 5915) (UniProt P10826). Kind of assay: ATG_RARb_TRANS: Attagene TRANS-FACTORIAL HepG2 Assay for human Retinoic Acid Receptor beta (AID 2283004). An outline of the steps:
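Transient transfection of HepG2 with multiple reporter units → chemical dosing, 24 h → total RNA isolation → RT with oligo(dT) → reporter-specific PCR, 6-FAM primer extension, HpaI digest → capillary electrophoresis. Positive direction vs DMSO control.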

The target in assay [4] is Retinoic acid receptor alpha (Homo sapiens) (UniProt P10276). Kind of assay: ATG_RARa_TRANS: Attagene TRANS-FACTORIAL HepG2 Assay for human Retinoic Acid Receptor alpha (RARa) (AID 2283005). The method, boiled down:
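HepG2 transiently transfected with multiplex GAL4-UAS reporter units including a human RARa–GAL4 chimera; 24 h compound exposure. Reporter mRNA quantified by RT-PCR, 6-FAM labeling and capillary electrophoresis; gain of signal versus DMSO.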

Assay [5] has as its target Peroxisome proliferator-activated receptor gamma (Homo sapiens) (UniProt P37231). Kind of assay: ATG_PPARg_TRANS: Attagene TRANS-FACTORIAL HepG2 Assay for human Peroxisome Proliferator-activated Receptor-gamma (PPARg) (AID 2283007). An outline of the steps:
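Liver-derived HepG2 cells expressing an exogenous NR-Gal4 chimera alongside GAL4-UAS reporter genes; 24 h exposure. Fluorescence of reporter RT-PCR products, separated by capillary electrophoresis, gives mRNA induction relative to DMSO.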

The target in assay [6] is Nuclear receptor subfamily 1 group I member 2 (Homo sapiens) (UniProt O75469). As to the kind of experiment: ATG_PXR_TRANS: Attagene TRANS-FACTORIAL HepG2 Assay for human Pregnane X Receptor (PXR) (AID 2283008). The method, boiled down:
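HepG2 cells transiently transfected with GAL4-UAS reporter units and PXR-Gal4 chimera, exposed 24 h. Reporter mRNA quantified by RT-PCR, fluorescent labelling, HpaI digestion and capillary electrophoresis; gain of signal vs DMSO.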

Assay [7] deals with human Retinoic Acid Receptor gamma (RARg), RARG (gene 5916) (UniProt P13631). As to the kind of experiment: ATG_RARg_TRANS: Attagene TRANS-FACTORIAL HepG2 Assay for human Retinoic Acid Receptor gamma (RARg) (AID 2283009). An outline of the steps:
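Transient transfection of HepG2 with multi-reporter constructs, then 24 h chemical treatment. Total RNA isolated, reverse-transcribed, PCR-amplified, fluorescently labelled and resolved by capillary electrophoresis; activity scored as mRNA induction versus DMSO.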

The target in assay [8] is human RAR-related Orphan Receptor beta (RORb), RORB (gene 6096) (UniProt Q92753). As to the kind of experiment: ATG_RORb_TRANS: Attagene TRANS-FACTORIAL HepG2 Assay for human RAR-related Orphan Receptor beta (RORb) (AID 2283010). An outline of the steps:
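Readout is reporter-gene mRNA induction, detected as fluorescence after RT-PCR and capillary electrophoresis, fitted for gain of signal against DMSO controls. Transiently transfected HepG2 liver cells carrying GAL4-UAS reporter constructs were treated for 24 hours.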

In assay [9] the target is human RAR-related Orphan Receptor gamma (RORg), RORC (gene 6097) (UniProt P51449). Kind of assay: ATG_RORg_TRANS: Attagene TRANS-FACTORIAL HepG2 Assay for human RAR-related Orphan Receptor gamma (RORg) (AID 2283011). The method, boiled down: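 First, HepG2 liver cells were transfected with GAL4-UAS-driven reporter constructs and the RORg-Gal4 fusion. Next, they were treated with chemical for 24 h. Finally, reporter mRNA was quantified by RT-PCR and capillary electrophoresis, with upward activity fitted against DMSO.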

Assay [10] addresses human Retinoid X Receptor beta (RXRb), RXRB (gene 6257) (UniProt P28702). Kind of assay: ATG_RXRb_TRANS: Attagene TRANS-FACTORIAL HepG2 Assay for human Retinoid X Receptor beta (RXRb) (AID 2283013). An outline of the steps:
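Transfect HepG2 with GAL4-UAS multi-reporter constructs (chimeric NR-Gal4, TRANS format); dose compound 24 h; isolate RNA, RT-PCR, FAM primer extension, HpaI digest; quantify by capillary electrophoresis; positive direction vs DMSO.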

The target of assay [11] is human Thyroid Receptor alpha (THRa1), THRA (gene 7067) (UniProt P10827). Kind of assay: ATG_THRa1_TRANS: Attagene TRANS-FACTORIAL HepG2 Assay for human Thyroid Receptor alpha (THRa1) (AID 2283014). The method, boiled down:
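Reporter transcript induction, read by capillary electrophoresis of 6-FAM-labelled RT-PCR products, reflects activity of a transfected THRa1-Gal4 fusion in HepG2 liver cells. Cells were dosed for 24 h; activity was fitted in the positive direction against DMSO.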

In assay [12] the target is Retinoic acid receptor RXR-alpha (Homo sapiens) (UniProt P19793). As to the kind of experiment: ATG_RXRa_TRANS: Attagene TRANS-FACTORIAL HepG2 Assay for human Retinoid X Receptor alpha (RXRa) (AID 2283012). An outline of the steps:
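Transient transfection of human HepG2 with multiple GAL4-UAS reporter constructs; 24 h compound exposure; total RNA isolated, reverse-transcribed, PCR-amplified, 6-FAM labelled, HpaI-cut, resolved by capillary electrophoresis. Positive-direction fit versus DMSO.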

Read-out in assay [13]: Intercellular Adhesion Molecule 1 (ICAM1), ICAM1 (gene 3383)
Kind of assay: BSK_3C_ICAM1: BioMAP Diversity Plus: 3C Assay for Intercellular Adhesion Molecule 1 (ICAM1) Biomarker Activity (AID 2283003; active means hit-call score of the fitted dose curve at least 0.9, where 1 is the maximum; inactive means score below 0.9). As to conditions: primary human endothelial cells (HUVEC); actives raise or lower the signal. An outline of the steps:
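ICAM-1 levels measured by ELISA after HUVEC cultures in the 3C system had been dosed for 24 h. Gain or loss of signal relative to DMSO was fitted in both directions.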

Assay [14] is described as follows: BSK_3C_Proliferation: Cell Proliferation Assessment in the BioMAP Diversity Plus: 3C Assay (AID 2283006; active means hit-call score of the fitted dose curve at least 0.9, where 1 is the maximum; inactive means score below 0.9;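 further: potency may reflect either rise or fall in cell number versus DMSO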). As to conditions: primary human endothelial cells (HUVEC). An outline of the steps:
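Read-out is total protein by SRB absorbance at 560 nm, taken as a proxy for relative cell number. Primary human umbilical vein endothelium cultured below confluence was dosed for 48 h, TCA-fixed and SRB-stained; curves were fitted bidirectionally versus DMSO.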

Read-out in assay [15]: E-selectin (Homo sapiens) (UniProt P16581)
Kind of assay: BSK_3C_Eselectin: BioMAP Diversity Plus: 3C Assay for Eselectin Biomarker Activity (AID 2283015; active means hit-call score of the fitted dose curve at least 0.9, where 1 is the maximum; inactive means score below 0.9;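 further: cell surface E-selectin protein quantified by ELISA 24 h after dosing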). The note with it: primary human endothelial cells (HUVEC); actives raise or lower the signal. An outline of the steps:
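ELISA read-out of E-selectin on endothelial monolayers after 24 h chemical treatment. Human umbilical vein primary cells served as the system, with DMSO defining baseline activity for bidirectional fitting.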

Read-out in assay [16]: Interleukin-1 alpha (IL1a), IL1A (gene 3552)
Kind of assay: BSK_BE3C_IL1a: BioMAP Diversity Plus: BE3C Assay for Interleukin-1 alpha (IL1a) Biomarker Activity (AID 2283016; active means hit-call score of the fitted dose curve at least 0.9, where 1 is the maximum; inactive means score below 0.9). As to conditions: primary human bronchial epithelial cells; actives raise or lower the signal. An outline of the steps: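 BE3C primary human bronchial epithelium; cpd 24 h; IL-1a by ELISA; bidirectional fit vs DMSO; parallel SRB (0.1% SRB, 10% TCA fix, 560 nm) for cytotoxicity.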

Read-out in assay [17]: Monocyte Chemoattractant Protein-1 (MCP1), CCL2 (gene 6347)
As to the kind of experiment: BSK_3C_MCP1: BioMAP Diversity Plus: 3C Assay for Monocyte Chemoattractant Protein-1 (MCP1) Biomarker Activity (AID 2283017; active means hit-call score of the fitted dose curve at least 0.9, where 1 is the maximum; inactive means score below 0.9). The note with it: primary human endothelial cells (HUVEC); actives raise or lower the signal. The method, boiled down: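 ELISA read-out of MCP-1 from human umbilical vein endothelial cell cultures harvested 24 h post-dosing. Gain or loss of signal was fitted relative to DMSO.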

Read-out in assay [18]: Monocyte Chemoattractant Protein-1 (MCP1), CCL2 (gene 6347)
Kind of assay: BSK_4H_MCP1: BioMAP Diversity Plus: 4H Assay for Monocyte Chemoattractant Protein-1 (MCP1) Biomarker Activity (AID 2283018; active means hit-call score of the fitted dose curve at least 0.9, where 1 is the maximum; inactive means score below 0.9). As to conditions: primary human endothelial cells (HUVEC); actives raise or lower the signal. An outline of the steps:
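ELISA read-out of MCP-1 from human vascular endothelial primary cells taken at 24 hours after compound exposure. Activity was fitted in both directions relative to DMSO, which served as negative control.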

Read-out in assay [19]: Human Leukocyte Antigen - DR isotype (HLADR), HLA-DRA (gene 3122)
As to the kind of experiment: BSK_3C_HLADR: BioMAP Diversity Plus: 3C Assay for Human Leukocyte Antigen - DR isotype (HLADR) Biomarker Activity (AID 2283019; active means hit-call score of the fitted dose curve at least 0.9, where 1 is the maximum; inactive means score below 0.9). As to conditions: primary human endothelial cells (HUVEC); actives raise or lower the signal. The method, boiled down:
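ELISA readout of surface HLA-DR on human umbilical vein endothelium, taken 24 h after chemical treatment. Gain- and loss-of-signal were both fitted relative to DMSO.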

Read-out in assay [20]: Interleukin-8 (IL8), CXCL8 (gene 3576)
As to the kind of experiment: BSK_3C_IL8: BioMAP Diversity Plus: 3C Assay for Interleukin-8 (IL8) Biomarker Activity (AID 2283020; active means hit-call score of the fitted dose curve at least 0.9, where 1 is the maximum; inactive means score below 0.9). As to conditions: primary human endothelial cells (HUVEC); actives raise or lower the signal. The method, boiled down:
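ELISA read-out of IL-8 from human umbilical vein endothelium, measured 24 h after chemical dosing. Activity is expressed relative to DMSO negative control, with both increases and decreases fitted.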

Chain of human Retinoid X Receptor beta (RXRb), RXRB (gene 6257) (P28702 whole entry, looked up, the tested form may be a part): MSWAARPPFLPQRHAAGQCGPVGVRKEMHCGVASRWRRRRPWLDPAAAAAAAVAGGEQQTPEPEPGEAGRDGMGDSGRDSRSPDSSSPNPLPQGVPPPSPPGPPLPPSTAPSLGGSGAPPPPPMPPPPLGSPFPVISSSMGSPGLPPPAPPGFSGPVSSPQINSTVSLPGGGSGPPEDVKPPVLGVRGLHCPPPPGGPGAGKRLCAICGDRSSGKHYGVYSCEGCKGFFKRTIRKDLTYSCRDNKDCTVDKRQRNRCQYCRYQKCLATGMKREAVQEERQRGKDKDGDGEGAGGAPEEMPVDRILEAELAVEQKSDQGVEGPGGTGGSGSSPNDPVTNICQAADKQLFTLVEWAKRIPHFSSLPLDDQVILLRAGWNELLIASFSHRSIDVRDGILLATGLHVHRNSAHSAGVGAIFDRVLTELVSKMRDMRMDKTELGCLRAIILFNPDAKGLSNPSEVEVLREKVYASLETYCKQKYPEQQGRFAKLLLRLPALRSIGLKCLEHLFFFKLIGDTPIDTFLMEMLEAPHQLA
Chain of human Peroxisome Proliferator-activated Receptor delta (PPARd), PPARD (gene 5467) (Q03181 whole entry, looked up, the tested form may be a part): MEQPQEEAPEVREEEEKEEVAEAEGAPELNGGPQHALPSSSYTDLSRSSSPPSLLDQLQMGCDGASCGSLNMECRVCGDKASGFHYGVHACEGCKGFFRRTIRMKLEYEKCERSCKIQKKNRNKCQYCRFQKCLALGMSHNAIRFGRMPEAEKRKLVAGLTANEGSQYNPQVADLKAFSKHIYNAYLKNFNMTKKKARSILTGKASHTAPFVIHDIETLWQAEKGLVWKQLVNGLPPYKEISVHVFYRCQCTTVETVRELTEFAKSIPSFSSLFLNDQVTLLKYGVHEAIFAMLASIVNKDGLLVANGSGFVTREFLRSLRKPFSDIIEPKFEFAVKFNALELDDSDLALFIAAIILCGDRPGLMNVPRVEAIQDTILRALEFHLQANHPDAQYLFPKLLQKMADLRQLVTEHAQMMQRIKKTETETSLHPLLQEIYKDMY
Chain of human Peroxisome Proliferator-activated Receptor alpha (PPARa), PPARA (gene 5465) (Q07869 whole entry, looked up, the tested form may be a part): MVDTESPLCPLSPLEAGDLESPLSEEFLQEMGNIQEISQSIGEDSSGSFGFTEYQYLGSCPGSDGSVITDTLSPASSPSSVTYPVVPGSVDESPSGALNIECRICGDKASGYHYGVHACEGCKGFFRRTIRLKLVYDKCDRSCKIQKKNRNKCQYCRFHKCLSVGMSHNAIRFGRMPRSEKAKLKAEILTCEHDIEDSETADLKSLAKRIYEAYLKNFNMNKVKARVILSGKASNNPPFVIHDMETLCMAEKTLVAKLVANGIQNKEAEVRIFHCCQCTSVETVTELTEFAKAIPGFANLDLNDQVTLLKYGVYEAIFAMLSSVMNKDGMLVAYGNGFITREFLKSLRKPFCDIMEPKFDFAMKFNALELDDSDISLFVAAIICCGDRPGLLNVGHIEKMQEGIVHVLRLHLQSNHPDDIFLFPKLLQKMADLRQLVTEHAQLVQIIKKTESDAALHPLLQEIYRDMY
Chain of Nuclear receptor subfamily 1 group I member 2 (Homo sapiens) (O75469 whole entry, looked up, the tested form may be a part): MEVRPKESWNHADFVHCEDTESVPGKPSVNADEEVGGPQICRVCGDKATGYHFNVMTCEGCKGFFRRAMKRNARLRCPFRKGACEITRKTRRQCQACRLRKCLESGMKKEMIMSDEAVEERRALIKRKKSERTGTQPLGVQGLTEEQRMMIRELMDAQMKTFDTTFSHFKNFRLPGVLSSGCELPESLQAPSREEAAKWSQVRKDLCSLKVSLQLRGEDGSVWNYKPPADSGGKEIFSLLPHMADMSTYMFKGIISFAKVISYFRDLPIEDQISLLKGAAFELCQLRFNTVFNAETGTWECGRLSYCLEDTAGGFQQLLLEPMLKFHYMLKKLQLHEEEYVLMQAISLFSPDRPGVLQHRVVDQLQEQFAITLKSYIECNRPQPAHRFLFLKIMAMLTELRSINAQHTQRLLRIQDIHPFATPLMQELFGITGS
Chain of human Retinoic Acid Receptor beta (RARb), RARB (gene 5915) (P10826 whole entry, looked up): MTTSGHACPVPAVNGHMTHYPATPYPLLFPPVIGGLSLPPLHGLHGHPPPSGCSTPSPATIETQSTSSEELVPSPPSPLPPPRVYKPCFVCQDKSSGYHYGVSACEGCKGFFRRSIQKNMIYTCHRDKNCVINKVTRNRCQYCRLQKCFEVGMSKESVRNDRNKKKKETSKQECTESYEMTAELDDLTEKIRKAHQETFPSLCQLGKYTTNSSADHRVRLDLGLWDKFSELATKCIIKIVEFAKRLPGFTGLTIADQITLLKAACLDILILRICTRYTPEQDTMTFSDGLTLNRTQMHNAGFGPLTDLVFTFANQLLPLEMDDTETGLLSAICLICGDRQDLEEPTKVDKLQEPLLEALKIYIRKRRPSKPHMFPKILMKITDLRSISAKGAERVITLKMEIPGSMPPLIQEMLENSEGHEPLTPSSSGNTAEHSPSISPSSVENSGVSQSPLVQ
Chain of human Thyroid Receptor alpha (THRa1), THRA (gene 7067) (P10827 whole entry, looked up, the tested form may be a part): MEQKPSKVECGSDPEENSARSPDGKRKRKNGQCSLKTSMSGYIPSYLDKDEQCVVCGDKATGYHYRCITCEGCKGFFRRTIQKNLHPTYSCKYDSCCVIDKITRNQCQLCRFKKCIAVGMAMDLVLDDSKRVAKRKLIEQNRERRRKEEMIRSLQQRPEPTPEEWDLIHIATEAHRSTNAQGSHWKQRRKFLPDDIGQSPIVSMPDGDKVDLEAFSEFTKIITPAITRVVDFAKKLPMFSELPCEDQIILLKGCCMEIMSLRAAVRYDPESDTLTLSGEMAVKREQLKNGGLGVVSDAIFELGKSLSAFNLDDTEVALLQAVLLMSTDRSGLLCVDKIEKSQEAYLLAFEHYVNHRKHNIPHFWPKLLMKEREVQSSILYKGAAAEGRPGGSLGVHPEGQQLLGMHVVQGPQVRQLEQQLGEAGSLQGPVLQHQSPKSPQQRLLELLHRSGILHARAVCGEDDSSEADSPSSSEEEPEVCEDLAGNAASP
Chain of Retinoic acid receptor RXR-alpha (Homo sapiens) (P19793 whole entry, looked up, the tested form may be a part): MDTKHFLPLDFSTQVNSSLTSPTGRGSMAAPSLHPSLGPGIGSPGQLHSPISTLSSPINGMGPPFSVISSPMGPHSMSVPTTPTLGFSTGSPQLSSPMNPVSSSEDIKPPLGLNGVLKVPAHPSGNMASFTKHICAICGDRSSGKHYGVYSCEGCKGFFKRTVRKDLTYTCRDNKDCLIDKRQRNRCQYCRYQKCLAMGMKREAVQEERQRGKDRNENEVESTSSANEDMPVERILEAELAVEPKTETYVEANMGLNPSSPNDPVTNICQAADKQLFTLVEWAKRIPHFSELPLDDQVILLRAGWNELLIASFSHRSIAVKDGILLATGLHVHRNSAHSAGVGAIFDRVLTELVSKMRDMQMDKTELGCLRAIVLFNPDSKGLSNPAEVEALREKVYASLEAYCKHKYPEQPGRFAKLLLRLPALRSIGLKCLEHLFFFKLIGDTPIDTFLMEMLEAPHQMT
Chain of Peroxisome proliferator-activated receptor gamma (Homo sapiens) (P37231 whole entry, looked up, the tested form may be a part): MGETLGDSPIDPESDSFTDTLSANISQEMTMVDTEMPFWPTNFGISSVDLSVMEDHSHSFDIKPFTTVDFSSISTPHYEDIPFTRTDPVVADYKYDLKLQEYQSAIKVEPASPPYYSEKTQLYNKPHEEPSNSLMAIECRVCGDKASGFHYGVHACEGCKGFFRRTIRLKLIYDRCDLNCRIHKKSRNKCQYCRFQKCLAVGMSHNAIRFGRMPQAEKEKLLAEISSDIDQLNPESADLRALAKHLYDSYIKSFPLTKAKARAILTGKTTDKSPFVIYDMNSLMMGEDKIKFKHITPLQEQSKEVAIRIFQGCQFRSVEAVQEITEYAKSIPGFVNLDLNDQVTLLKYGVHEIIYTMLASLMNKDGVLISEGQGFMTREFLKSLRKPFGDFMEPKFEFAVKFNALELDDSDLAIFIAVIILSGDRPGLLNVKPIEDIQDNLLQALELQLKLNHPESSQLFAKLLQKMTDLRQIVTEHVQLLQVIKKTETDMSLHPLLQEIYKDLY
Chain of human RAR-related Orphan Receptor beta (RORb), RORB (gene 6096) (Q92753 whole entry, looked up, the tested form may be a part): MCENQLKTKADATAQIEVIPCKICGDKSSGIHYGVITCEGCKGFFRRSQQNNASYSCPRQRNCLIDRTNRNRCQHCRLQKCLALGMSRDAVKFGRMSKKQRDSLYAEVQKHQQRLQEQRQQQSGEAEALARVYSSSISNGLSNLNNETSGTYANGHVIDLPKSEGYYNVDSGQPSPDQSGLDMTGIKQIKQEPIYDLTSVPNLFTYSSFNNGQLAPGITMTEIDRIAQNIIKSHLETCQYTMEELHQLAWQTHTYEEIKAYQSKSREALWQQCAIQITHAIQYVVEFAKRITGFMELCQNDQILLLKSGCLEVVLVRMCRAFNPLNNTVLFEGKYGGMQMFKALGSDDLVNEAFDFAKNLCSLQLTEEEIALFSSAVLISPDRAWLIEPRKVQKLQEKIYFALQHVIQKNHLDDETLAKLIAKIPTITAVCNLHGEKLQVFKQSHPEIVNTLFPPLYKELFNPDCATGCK
Chain of human Retinoic Acid Receptor gamma (RARg), RARG (gene 5916) (P13631 whole entry, looked up): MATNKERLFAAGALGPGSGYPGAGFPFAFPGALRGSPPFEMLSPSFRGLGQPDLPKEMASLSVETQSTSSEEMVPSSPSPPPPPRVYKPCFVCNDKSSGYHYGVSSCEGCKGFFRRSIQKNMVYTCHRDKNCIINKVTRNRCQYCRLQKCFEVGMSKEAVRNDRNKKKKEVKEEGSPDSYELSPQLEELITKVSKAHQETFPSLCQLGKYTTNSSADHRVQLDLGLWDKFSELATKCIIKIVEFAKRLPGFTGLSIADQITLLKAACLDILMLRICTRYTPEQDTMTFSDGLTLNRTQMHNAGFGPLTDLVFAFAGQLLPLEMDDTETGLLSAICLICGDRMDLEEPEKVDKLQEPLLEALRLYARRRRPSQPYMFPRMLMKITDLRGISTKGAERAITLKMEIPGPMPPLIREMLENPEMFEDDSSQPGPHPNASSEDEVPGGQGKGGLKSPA

As to `CCCCCC(CO)CCC` (centres undefined), the result in assay [1], in assay [2], in assay [3], in assay [4], in [5] and in [6] was inactive. The call in assay [7], in [8], in assay [9], in [10] and in assay [11] was inactive.

As usually defined, the AC50 is the concentration giving half of the maximal activity seen. On to `Cc1ccccc1C=O`, for which the compound was called inactive in [1], in assay [2], in [5], in assay [8], in [12] and in assay [10]. The outcome in assay [11] was inactive. The AC50 in [6] is 20.9 µM (active).

As for `O=S(=O)(O)c1cccc2c(S(=O)(=O)O)cccc12`, the outcome in assay [1], in assay [2], in assay [3], in [12] and in [10] was inactive.

As to `CCCCNC(=O)NS(=O)(=O)c1ccc(C)cc1`, the outcome in assay [1], in [2], in assay [5], in [6], in assay [8] and in assay [12] was inactive. In addition, the call in assay [10] and in assay [11] was inactive.

For `O=C[C@H](O)[C@H](O)[C@H](O)CO`, the result in assay [1], in assay [2], in [3], in [4], in assay [5] and in assay [7] was inactive. In assay [9], the compound was classed as inactive.

For the compound `CCn1c2ccccc2c2cc(N)ccc21`, the compound was called inactive in assay [1], in assay [2], in assay [13], in assay [12], in assay [11] and in assay [15]. In addition, the outcome in assay [16] and in assay [20] was inactive. Besides, the AC50 is 13.3 µM (active) in [14]; 22.9 µM (active) in assay [5]; 4.67 µM (active) in assay [6]; 14.3 µM (active) in assay [10]; 0.641 µM (active) in assay [17]; 0.812 µM (active) in assay [18]. For the same compound, in [19], the AC50 was 1.57 µM (active).

Source of the values: PubChem BioAssay (EPA / NIEHS).
